Measured values: ChEMBL document CHEMBL3988442, “University of Dundee, Small-Polar-MMV Screening Library” (2021)
For some of these results: Potency and affinity values are given separately.

Experiments:
Parameters in all cases: scale not given: direction of the effect not stated beside the values
[1] = biological target: Protein translocase subunit SecA (Escherichia coli (strain K12)) (UniProt P10408); test: Assay to Identify E. coli SecA ATPase Inhibitors; format: functional; conditions: 30 µM
[2] = biological target: T1, Ubiquitin-activating enzyme e1, putative (Leishmania donovani (strain BPK282A1)) (UniProt E9BSI1); test: Leishmania donovani Ubiquitin Activating Enzyme (LdE1); format: functional; conditions: 30 µM
T1 sequence (whole entry): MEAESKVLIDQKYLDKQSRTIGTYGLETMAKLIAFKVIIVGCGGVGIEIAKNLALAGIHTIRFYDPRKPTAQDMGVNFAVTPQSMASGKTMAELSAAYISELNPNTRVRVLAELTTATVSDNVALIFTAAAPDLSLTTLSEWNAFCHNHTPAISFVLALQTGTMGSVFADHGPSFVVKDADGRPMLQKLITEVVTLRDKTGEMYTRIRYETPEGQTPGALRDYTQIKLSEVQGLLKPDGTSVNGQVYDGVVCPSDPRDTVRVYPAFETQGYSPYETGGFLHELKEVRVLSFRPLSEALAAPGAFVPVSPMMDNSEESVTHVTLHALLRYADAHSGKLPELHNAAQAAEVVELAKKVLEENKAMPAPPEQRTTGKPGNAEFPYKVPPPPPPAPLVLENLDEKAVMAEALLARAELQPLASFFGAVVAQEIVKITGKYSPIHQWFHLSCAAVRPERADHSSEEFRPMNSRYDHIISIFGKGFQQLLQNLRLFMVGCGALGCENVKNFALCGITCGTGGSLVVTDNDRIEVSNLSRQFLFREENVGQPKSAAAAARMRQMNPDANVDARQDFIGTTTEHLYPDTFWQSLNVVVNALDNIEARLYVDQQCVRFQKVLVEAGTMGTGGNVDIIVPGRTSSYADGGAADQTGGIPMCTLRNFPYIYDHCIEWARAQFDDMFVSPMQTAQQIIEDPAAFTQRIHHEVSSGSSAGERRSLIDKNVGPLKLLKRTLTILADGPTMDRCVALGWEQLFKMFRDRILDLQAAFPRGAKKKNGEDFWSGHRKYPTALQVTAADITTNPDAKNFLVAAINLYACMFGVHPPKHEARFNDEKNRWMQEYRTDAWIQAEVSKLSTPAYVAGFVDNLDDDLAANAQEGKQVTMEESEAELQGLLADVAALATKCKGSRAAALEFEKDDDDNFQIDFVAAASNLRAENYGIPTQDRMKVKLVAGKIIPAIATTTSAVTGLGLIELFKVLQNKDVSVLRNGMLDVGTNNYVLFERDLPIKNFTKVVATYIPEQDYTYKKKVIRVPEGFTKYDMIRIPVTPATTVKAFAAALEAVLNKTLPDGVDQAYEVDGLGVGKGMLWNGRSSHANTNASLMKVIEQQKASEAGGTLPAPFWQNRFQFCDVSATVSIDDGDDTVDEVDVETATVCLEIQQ

[3] = biological target: AMP-activated protein kinase, AMPK (Homo sapiens) (UniProt P54646+O43741+P54619+Q9UGJ0+Q9Y478+Q13131+Q9UGI9); test: AMP-dependent Kinase enzyme assay. An in vitro enzyme assay that detects ADP turnover that is directly proportional to AMPK activity. This uses naive AMPK that is activated during the assay with MK-8722; format: functional; conditions: 30 µM
[4] = biological target: Sialic acid-binding Ig-like lectin 9 (Homo sapiens) (UniProt Q9Y336); test: Hs-Siglec9 ALPHAscreen SOP 20170721; conditions: 10 µM
Trypanosoma cruzi = test: Trypanosoma cruzi phosphomannomutase and mannose-1-phosphate guanylyltransferase assay; format: functional; conditions: 10 µM
[5] = biological target: T2, Arginase-2, mitochondrial (Homo sapiens) (UniProt P78540); test: in vitro enzyme assay to detect the production of urea directly proportional to the activity of Arginase II; format: functional; conditions: 33.3 µM; note: in the data most compounds retested in dose-response had high values
T2 sequence (whole entry): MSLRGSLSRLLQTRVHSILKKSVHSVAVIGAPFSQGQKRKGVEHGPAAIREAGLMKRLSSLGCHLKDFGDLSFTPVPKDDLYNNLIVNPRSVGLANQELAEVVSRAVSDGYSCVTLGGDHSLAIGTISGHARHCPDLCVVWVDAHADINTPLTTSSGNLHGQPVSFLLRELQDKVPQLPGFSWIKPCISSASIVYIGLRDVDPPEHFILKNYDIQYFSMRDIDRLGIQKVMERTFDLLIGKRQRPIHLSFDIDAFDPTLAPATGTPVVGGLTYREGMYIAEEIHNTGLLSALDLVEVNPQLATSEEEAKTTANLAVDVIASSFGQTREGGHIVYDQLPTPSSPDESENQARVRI

[6] = biological target: T3, Proteasome subunit beta (Trypanosoma cruzi) (UniProt O96673); test: Trypanosoma cruzi proteasome chymotrypsin-like activity (TcProtChymo) assay.; note: in the data most compounds retested in dose-response had high values; format: functional; conditions: 9.37 µM
T3 sequence (whole entry): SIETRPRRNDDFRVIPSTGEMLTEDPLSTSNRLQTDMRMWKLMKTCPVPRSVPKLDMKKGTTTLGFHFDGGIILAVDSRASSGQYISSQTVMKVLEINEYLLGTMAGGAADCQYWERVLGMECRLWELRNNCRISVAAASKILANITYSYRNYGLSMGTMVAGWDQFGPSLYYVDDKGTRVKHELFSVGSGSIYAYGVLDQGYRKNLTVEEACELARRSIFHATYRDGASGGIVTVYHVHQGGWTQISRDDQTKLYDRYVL

Homo sapiens = species on record: Homo sapiens; test: To identify inhibition of the IFN signalling (Jak-Stat) pathway via expression of an eGFP reporter gene under the control of an IFN-stimulated response element (ISRE) containing MxA promoter.; format: functional; conditions: 30 µM
[7] = biological target: T4, Tyrosyl-tRNA synthetase, putative (Trypanosoma cruzi (strain CL Brener)) (UniProt Q4DSP6); test: Trypanosoma cruzi tyrosyl tRNA synthetase (TcYRS) _High Tyrosine SOP; format: functional; conditions: 30 µM; note: in the data most compounds retested in dose-response had high values
T4 sequence (whole entry): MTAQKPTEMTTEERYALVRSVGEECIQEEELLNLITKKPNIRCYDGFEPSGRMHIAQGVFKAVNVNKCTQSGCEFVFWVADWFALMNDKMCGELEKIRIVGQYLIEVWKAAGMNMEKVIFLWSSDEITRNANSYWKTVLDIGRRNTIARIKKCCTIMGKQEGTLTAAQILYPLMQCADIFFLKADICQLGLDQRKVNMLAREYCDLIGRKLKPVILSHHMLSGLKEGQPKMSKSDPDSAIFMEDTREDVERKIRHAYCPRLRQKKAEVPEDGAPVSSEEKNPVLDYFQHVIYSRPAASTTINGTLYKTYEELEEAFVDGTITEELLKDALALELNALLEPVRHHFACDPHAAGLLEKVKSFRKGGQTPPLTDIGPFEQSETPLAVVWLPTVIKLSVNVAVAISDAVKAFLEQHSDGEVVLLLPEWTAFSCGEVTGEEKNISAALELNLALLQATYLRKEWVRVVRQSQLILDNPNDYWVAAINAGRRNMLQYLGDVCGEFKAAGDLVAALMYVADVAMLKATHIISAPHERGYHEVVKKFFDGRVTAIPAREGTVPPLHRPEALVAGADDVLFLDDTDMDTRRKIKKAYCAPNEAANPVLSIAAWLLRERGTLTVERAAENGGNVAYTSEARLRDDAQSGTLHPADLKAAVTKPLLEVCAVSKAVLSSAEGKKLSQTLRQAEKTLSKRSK

[8] = biological target: T4, Tyrosyl-tRNA synthetase, putative (Trypanosoma cruzi (strain CL Brener)); test: Trypanosoma cruzi tyrosyl tRNA synthetase (TcYRS) SOP; format: functional; conditions: 30 µM
[9] = biological target: Chromo domain-containing protein 1 (Saccharomyces cerevisiae (strain ATCC 204508 / S288c) (Baker's yeast)) (UniProt P32657); test: ScCHD-1 Enzyme Inhibition Assay; format: functional; conditions: 30 µM; note: in the data most compounds retested in dose-response had high values
Chromo domain-containing protein 1 (Saccharomyces cerevisiae (strain ATCC 204508 / S288c) (Baker's yeast)), sequence (P32657 whole entry, the tested form may be a part): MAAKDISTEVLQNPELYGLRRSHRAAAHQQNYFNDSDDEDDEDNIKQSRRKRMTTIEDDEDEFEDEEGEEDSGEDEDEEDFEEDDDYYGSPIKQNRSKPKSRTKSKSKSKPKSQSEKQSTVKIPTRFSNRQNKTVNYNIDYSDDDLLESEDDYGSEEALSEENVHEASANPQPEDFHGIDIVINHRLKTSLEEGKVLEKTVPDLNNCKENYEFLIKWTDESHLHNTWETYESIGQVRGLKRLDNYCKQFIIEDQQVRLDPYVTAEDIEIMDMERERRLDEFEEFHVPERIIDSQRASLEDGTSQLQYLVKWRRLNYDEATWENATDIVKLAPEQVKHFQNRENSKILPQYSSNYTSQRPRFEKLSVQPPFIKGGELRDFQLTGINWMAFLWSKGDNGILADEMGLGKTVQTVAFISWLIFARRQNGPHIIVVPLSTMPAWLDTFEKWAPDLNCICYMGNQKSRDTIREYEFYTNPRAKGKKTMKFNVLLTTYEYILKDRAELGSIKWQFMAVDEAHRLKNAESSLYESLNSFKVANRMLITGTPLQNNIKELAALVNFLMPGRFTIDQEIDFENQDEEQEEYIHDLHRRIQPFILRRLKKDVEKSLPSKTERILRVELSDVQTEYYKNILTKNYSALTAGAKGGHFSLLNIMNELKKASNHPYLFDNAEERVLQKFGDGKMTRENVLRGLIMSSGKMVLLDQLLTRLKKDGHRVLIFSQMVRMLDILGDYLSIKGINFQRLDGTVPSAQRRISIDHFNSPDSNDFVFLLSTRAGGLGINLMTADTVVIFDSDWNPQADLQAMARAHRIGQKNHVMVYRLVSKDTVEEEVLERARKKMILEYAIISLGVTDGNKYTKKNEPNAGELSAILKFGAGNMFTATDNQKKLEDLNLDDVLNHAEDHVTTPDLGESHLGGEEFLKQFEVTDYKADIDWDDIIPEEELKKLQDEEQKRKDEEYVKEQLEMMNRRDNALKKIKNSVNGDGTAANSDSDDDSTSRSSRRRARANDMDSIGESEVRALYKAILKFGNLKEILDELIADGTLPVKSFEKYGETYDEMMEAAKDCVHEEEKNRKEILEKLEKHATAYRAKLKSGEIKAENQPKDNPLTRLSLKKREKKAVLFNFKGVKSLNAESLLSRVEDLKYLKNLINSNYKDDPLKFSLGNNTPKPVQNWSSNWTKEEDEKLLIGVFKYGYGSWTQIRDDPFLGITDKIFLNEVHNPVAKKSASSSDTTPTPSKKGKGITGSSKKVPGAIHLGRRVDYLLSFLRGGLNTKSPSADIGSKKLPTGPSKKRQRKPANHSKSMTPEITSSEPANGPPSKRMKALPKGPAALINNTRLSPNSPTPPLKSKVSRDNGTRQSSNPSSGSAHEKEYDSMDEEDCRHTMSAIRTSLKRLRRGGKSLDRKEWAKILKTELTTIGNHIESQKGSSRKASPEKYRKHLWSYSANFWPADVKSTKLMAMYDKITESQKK

Sialic acid-binding Ig-like lectin 9 (Homo sapiens), sequence (Q9Y336 whole entry): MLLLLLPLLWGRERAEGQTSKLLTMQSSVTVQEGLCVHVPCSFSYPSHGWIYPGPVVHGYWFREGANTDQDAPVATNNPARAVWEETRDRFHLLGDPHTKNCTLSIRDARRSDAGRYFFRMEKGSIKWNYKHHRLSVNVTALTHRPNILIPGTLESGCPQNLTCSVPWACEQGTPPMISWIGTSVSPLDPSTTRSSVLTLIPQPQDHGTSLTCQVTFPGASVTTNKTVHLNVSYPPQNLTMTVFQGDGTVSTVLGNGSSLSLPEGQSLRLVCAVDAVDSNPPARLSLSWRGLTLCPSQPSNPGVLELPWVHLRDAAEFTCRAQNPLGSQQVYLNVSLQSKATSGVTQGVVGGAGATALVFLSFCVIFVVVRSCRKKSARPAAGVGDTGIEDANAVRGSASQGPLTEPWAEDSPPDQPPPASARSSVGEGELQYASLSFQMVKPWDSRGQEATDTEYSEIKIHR
Protein translocase subunit SecA (Escherichia coli (strain K12)), sequence (P10408 whole entry): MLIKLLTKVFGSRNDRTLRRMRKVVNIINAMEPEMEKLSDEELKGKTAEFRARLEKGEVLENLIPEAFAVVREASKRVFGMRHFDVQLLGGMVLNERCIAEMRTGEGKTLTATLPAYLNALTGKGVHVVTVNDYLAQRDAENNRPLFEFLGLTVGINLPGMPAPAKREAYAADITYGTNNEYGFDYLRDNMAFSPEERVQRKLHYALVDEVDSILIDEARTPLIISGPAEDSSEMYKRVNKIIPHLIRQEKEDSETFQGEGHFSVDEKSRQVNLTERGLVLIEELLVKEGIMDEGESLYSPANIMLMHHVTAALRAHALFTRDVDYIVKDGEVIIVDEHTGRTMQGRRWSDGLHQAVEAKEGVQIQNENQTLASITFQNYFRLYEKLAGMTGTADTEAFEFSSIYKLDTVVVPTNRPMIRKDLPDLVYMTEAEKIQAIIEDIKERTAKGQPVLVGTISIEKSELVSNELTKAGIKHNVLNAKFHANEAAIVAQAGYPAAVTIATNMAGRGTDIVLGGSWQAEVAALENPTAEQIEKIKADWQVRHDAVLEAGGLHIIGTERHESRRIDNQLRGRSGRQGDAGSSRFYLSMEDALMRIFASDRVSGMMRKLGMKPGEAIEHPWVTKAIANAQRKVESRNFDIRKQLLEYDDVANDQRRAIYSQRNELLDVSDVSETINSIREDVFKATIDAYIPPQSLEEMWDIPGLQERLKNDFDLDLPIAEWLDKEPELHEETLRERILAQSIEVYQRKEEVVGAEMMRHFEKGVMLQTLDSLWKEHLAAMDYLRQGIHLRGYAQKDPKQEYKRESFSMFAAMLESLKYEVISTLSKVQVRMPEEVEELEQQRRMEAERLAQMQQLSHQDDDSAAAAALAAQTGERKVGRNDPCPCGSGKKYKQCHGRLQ

Row | Compound | Percent Effect [1] [%] | Percent Effect [2] [%] | Percent Effect [3] [%] | Percent Effect [4] [%] | Percent Effect (Trypanosoma cruzi) [%] | Percent Effect [5] [%] | Percent Effect [6] [%] | Percent Effect (Homo sapiens) [%] | Percent Effect [7] [%] | Percent Effect [8] [%] | Percent Effect [9] [%]
1 | Cc1ccc2cc(CNCCCN3CCOCC3)c(=O)[nH]c2c1 | -3.73 | 4.05 | 11.3 | 5.46 | 0.395 | -0.696 | 6.08 | 12 | 5.38 | 9.09 | -7.66
2 | Cc1nn(-c2ccccc2)c2c1C(c1ccc(C(=O)O)cc1)CC(=O)N2 (stereo unspecified) | -4.78 | 10.7 | -3.15 | 13.8 | 6.33 | 2.6 | 7.85 | 11.5 | 3.83 | 6.17 | -14.9
3 | Cn1ccnc1CNC(=O)N(CCCO)C1CCCc2ccccc21 (stereo unspecified) | -2.21 | 5.26 | -1.41 | -4.25 | 2.43 | -3.55 | -3.36 | 8.36 | 2.13 | 10.4 | -9.5
4 | O=C(NCC1CC1)C1CN(C(=O)c2cccs2)CC12CCOCC2 (stereo unspecified) | -8.31 | 16 | 2.41 | 3.43 | 0.579 | -52.5 | 4.62 | -9.4 | 5.21 | -47.5 | -5.08
5 | Cc1nnc(NC(=O)NC2CCOc3ccccc32)s1 (stereo unspecified) | -3.11 | 5.48 | -3.94 | 7.64 | 1.59 | -4.39 | 12.8 | -9.09 | 12.5 | 23.5 | 1.07
6 | CN(C)C(C)(C)CNC(=O)C(C)(C)c1ccccc1F | -0.22 | 9.72 | -4.87 | 4.5 | -4.18 | -0.442 | 13.2 | 17.2 | 4.21 | -2.56 | 105
7 | CN(Cc1ccco1)Cc1cncc2c1CCN(c1ncccn1)C2 | -0.988 | 8 | -6.54 | -2.14 | 3.86 | -48.6 | 14.9 | -4.67 | -1.04 | 2.5 | -2.02
8 | Cc1cc(C)nc(N2Cc3cnn(Cc4ccc(F)cc4)c3C2)n1 | -6.24 | -2.67 | 1.55 | -0.223 | -7.5 | -2.6 | 10.6 | 33.6 | -6.01 | -6.17 | -5.39
9 | O=C(c1ccc(Br)o1)N1CCCCC1Cn1cccn1 (stereo unspecified) | -1.08 | 2.7 | -1.88 | 12.6 | 0.279 | 0.924 | 15.3 | 18.2 | 0.99 | 3.66 | 0.762
10 | Cc1nc(C)n(CC2CCCN2Cc2cscn2)n1 (stereo unspecified) | -4.14 | 2.6 | 3.5 | 10.9 | 2.64 | -0.21 | -0.404 | -14.6 | 5.71 | 11.8 | -13.6
11 | CN(C)C(=O)COCc1cncc2c1CCN(Cc1nccn1C)C2 | -2.93 | 7.79 | 3.61 | 17.4 | 7.18 | -106 | 3 | 20.9 | 6.45 | 13.6 | 0.222
